Measurements taken from article PMC7862700, “An all-to-all approach to the identification of sequence-specific readers for epigenetic DNA modifications on cytosine”.

How the values were obtained:
Test in all cases: DAPPL (digital affinity profiling via proximity ligation, sequencing); 10 mM Tris-HCl pH 7.5, 50 mM NaCl, 1 mM DTT, 4% glycerol, room temperature, 30 min; GST-TFs on glutathione beads, 16-mer random dsDNA library, 0.1% formaldehyde crosslink after washing; high values mean tight binding
[1] = molecular target: T1, FLI1 (Homo sapiens, UniProt Q01543 1-452); conditions: protein: recombinant; tags: N-terminal GST; dsDNA, one strand shown
T1 sequence: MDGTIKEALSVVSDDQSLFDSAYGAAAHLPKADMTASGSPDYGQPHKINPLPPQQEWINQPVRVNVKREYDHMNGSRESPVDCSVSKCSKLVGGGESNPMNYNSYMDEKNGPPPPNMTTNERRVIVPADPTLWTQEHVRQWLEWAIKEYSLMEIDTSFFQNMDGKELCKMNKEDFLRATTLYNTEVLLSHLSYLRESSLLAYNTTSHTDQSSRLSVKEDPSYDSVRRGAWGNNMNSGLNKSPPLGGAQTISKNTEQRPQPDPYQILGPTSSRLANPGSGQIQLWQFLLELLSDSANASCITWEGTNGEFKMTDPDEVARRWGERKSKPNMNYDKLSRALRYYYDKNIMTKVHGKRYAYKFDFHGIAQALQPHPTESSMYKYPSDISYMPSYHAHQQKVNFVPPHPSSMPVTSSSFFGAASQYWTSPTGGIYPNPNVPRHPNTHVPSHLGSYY
Summary of the method: (§1)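 Sequencing on an Illumina NextSeq500 followed washing, crosslinking with 0.1% formaldehyde, proximity ligation (BsaI/T4 ligase, 1 h, 37 °C) and PCR amplification of pools that had been incubated for 30 min at room temperature with 200 nmole of a random double-stranded 16-mer DNA library in Tris/NaCl/DTT/glycerol buffer. Each pool held DNA-barcoded human transcription factors, expressed in yeast as GST fusions and captured on glutathione beads, plus a tag-only sample. Binding signal is a hexamer's read frequency for a factor divided by its frequency in the tag-only sample.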

[2] = molecular target: T2, ELK1 (Homo sapiens, UniProt P19419 1-428); conditions: protein: recombinant; tags: N-terminal GST; dsDNA, one strand shown
T2 sequence: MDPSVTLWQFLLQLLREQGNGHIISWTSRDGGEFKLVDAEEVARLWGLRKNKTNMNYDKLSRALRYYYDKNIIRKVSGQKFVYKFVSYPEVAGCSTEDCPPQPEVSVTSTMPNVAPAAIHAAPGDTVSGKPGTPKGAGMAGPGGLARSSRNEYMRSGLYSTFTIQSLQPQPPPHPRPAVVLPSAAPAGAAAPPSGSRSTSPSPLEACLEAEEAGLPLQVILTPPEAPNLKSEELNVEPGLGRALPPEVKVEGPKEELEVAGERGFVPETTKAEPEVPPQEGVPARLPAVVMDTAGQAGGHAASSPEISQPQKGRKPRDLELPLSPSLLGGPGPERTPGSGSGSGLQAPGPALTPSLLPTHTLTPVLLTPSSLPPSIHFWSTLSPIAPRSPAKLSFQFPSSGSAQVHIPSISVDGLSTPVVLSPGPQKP
Summary of the method: as §1

[3] = molecular target: T3, GABPA (Homo sapiens, UniProt Q06546 1-454); conditions: protein: recombinant; tags: N-terminal GST; dsDNA, one strand shown
T3 sequence: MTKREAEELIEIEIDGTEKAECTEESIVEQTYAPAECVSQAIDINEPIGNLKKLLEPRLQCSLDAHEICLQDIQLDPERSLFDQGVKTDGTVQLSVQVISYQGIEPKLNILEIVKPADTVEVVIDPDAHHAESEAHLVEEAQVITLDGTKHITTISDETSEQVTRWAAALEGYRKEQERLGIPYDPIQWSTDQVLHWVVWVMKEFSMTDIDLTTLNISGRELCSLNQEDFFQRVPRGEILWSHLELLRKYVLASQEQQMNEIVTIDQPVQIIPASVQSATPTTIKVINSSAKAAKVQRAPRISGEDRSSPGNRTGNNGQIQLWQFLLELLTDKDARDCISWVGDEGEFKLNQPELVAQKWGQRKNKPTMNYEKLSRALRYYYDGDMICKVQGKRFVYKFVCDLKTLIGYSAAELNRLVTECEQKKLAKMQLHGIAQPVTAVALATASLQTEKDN
Summary of the method: as §1

[4] = molecular target: T4, ERG (Homo sapiens, UniProt P11308 1-479); conditions: protein: recombinant; tags: N-terminal GST; dsDNA, one strand shown
T4 sequence: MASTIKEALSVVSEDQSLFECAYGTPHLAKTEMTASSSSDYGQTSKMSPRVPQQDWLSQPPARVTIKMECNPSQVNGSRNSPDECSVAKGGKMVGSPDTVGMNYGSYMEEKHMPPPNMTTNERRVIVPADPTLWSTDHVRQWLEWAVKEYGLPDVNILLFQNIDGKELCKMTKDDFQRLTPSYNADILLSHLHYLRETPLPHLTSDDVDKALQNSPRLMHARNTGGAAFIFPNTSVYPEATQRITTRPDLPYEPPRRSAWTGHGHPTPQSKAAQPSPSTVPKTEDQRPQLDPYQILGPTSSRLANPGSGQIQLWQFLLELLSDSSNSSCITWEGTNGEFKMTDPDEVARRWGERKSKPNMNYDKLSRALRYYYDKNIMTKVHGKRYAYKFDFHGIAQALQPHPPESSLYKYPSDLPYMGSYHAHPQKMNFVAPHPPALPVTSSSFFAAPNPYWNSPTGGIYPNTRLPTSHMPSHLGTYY
Summary of the method: as §1

[5] = molecular target: ELF1 (Homo sapiens, UniProt P32519 1-619); conditions: protein: recombinant; tags: N-terminal GST; dsDNA, one strand shown
Chain of ELF1 (P32519 whole entry): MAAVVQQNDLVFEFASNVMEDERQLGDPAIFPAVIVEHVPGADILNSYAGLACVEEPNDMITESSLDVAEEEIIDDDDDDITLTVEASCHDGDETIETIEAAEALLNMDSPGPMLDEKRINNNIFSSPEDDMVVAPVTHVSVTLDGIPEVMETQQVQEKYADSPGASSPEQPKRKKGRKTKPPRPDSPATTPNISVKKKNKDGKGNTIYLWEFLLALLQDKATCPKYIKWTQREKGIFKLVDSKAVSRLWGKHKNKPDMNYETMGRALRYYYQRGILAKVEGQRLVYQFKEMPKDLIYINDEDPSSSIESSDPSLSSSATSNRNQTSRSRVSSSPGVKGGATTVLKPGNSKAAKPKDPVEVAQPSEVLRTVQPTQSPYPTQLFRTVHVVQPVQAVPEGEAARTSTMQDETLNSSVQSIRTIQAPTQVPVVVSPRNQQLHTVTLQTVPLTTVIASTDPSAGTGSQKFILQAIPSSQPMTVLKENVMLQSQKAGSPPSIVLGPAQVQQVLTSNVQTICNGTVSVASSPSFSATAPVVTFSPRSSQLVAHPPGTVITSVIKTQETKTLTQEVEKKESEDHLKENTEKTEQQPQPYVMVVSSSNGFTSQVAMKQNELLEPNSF
Summary of the method: as §1

[6] = molecular target: T5, EHF (Homo sapiens, UniProt Q9NZC4 1-300); conditions: protein: recombinant; tags: N-terminal GST; dsDNA, one strand shown
T5 sequence: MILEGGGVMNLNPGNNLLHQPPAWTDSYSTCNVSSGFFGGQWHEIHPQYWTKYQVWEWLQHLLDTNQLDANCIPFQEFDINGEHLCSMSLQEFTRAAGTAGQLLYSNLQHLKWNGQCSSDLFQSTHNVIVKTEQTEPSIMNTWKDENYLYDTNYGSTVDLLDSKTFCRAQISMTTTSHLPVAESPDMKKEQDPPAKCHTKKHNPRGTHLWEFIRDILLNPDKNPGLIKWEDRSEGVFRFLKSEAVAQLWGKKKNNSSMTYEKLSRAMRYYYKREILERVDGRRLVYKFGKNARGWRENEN
Summary of the method: as §1

[7] = molecular target: SPI1 (Homo sapiens, UniProt P17947 1-270); conditions: protein: recombinant; tags: N-terminal GST; dsDNA, one strand shown
Summary of the method: as §1

[8] = molecular target: SPIB (Homo sapiens, UniProt Q01892 1-262); conditions: protein: recombinant; tags: N-terminal GST; dsDNA, one strand shown
Chain of SPIB (Q01892 whole entry): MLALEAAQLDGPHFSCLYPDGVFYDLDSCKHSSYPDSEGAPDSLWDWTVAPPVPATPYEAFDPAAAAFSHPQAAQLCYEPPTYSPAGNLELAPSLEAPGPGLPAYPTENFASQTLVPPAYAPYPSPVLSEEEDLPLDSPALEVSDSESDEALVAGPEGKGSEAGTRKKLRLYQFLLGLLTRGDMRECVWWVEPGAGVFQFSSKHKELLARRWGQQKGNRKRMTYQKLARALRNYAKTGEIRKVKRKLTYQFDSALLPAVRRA
Summary of the method: as §1

[9] = molecular target: T6, ELK3 (Homo sapiens, UniProt P41970 1-407); conditions: protein: recombinant; tags: N-terminal GST; dsDNA, one strand shown
T6 sequence: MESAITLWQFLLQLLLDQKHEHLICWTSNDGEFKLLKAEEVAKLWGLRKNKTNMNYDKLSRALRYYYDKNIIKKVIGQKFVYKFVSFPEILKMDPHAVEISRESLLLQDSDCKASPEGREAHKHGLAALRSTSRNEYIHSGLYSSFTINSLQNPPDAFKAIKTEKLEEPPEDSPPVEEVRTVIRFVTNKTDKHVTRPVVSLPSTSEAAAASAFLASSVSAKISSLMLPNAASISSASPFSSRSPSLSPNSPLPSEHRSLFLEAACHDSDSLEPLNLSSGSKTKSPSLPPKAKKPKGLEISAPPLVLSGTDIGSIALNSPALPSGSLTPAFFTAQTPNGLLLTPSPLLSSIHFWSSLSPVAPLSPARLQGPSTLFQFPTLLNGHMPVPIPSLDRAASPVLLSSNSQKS
Summary of the method: as §1

[10] = molecular target: T7, FEV (Homo sapiens, UniProt Q99581 1-238); conditions: protein: recombinant; tags: N-terminal GST; dsDNA, one strand shown
T7 sequence: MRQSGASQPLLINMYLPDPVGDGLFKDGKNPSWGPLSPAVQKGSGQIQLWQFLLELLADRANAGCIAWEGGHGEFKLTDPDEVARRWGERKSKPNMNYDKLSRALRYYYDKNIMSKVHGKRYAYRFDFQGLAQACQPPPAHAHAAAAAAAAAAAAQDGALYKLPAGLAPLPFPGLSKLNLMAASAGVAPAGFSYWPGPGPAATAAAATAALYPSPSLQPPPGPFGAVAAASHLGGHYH
Summary of the method: as §1

[11] = molecular target: ETV5 (Homo sapiens, UniProt P41161 1-510); conditions: protein: recombinant; tags: N-terminal GST; dsDNA, one strand shown
Chain of ETV5 (P41161 whole entry): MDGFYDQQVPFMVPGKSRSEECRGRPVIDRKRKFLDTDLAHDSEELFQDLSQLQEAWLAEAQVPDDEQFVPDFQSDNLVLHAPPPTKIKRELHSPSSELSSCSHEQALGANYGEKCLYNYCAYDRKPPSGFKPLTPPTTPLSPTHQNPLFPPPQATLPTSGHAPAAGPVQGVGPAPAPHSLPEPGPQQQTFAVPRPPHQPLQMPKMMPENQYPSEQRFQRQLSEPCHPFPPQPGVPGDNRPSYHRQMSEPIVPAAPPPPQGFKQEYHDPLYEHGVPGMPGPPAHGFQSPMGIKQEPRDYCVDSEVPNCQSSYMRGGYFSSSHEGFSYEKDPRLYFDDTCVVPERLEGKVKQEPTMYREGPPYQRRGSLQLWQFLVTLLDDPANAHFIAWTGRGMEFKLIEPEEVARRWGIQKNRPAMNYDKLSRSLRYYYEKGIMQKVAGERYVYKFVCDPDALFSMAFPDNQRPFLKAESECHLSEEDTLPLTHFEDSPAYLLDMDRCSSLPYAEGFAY
Summary of the method: as §1

[12] = molecular target: HSF1 (Homo sapiens, UniProt Q00613 1-529); conditions: protein: recombinant; tags: N-terminal GST; chain copies: 3; dsDNA, one strand shown
Chain of HSF1 (Q00613 whole entry): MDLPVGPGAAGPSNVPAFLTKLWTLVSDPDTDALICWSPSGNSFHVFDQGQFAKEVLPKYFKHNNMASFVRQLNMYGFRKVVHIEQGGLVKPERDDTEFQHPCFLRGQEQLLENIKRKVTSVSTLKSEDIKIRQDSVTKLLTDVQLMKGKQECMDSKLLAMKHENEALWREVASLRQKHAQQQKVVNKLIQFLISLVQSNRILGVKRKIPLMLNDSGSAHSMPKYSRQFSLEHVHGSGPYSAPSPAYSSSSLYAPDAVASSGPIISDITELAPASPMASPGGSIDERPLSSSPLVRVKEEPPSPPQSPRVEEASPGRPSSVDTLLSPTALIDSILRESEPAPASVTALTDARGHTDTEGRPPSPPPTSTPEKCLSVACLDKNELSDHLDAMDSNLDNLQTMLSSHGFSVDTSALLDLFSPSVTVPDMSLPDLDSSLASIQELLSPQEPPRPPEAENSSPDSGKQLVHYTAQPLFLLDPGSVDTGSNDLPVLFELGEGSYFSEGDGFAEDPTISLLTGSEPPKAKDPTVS
Summary of the method: as §1

[13] = molecular target: T8, SPIC (Homo sapiens, UniProt Q8N5J4 1-248); conditions: protein: recombinant; tags: N-terminal GST; dsDNA, one strand shown
T8 sequence: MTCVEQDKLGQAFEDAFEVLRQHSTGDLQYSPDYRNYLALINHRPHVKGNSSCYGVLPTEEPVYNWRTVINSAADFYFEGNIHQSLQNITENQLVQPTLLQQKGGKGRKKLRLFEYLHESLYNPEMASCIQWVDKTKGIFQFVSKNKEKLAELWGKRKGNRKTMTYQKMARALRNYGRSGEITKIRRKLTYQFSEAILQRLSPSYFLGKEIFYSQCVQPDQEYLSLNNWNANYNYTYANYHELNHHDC
Summary of the method: as §1

[14] = molecular target: ELF4 (Homo sapiens, UniProt Q99607 1-663); conditions: protein: recombinant; tags: N-terminal GST; dsDNA, one strand shown
Chain of ELF4 (Q99607 whole entry): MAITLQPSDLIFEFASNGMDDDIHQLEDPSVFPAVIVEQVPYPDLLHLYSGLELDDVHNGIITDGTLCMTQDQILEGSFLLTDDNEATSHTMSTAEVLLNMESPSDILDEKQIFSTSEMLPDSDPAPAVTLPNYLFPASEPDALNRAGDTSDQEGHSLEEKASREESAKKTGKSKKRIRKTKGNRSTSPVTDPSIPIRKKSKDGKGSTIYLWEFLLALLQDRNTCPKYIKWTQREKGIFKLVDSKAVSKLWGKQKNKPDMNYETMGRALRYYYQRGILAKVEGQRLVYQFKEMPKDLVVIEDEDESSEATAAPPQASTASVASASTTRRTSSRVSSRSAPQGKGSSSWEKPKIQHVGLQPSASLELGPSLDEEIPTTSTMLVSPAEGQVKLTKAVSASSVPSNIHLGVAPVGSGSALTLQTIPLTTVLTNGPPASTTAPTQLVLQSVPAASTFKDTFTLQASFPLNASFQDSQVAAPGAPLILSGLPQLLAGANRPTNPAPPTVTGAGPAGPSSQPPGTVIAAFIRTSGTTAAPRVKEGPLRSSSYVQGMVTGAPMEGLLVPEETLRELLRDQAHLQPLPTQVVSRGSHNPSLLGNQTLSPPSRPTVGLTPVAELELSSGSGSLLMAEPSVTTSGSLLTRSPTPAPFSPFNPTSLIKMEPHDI
Summary of the method: as §1

[15] = molecular target: T9, ELK4 (Homo sapiens, UniProt P28324-2 1-405); conditions: protein: recombinant; tags: N-terminal GST; dsDNA, one strand shown
T9 sequence: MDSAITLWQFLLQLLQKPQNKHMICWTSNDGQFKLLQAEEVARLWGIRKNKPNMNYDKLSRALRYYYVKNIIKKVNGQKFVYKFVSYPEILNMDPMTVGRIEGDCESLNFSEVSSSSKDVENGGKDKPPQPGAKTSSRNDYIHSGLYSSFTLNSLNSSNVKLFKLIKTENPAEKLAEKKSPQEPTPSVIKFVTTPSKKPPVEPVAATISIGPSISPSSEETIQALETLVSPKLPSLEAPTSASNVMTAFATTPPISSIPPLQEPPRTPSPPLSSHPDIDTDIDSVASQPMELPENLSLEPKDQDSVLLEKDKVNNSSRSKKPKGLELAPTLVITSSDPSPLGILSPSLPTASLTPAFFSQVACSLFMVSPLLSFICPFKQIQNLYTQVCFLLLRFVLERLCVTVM
Summary of the method: as §1

[16] = molecular target: T10, ETV2 (Homo sapiens, UniProt O00321 1-342); conditions: protein: recombinant; tags: N-terminal GST; dsDNA, one strand shown
T10 sequence: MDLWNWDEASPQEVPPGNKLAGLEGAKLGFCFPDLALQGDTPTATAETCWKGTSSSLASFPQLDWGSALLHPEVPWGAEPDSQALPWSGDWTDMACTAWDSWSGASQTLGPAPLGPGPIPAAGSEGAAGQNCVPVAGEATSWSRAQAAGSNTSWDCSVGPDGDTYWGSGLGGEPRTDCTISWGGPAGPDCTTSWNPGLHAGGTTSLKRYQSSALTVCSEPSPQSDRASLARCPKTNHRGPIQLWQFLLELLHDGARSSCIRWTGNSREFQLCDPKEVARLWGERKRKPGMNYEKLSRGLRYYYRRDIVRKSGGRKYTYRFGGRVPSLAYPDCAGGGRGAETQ
Summary of the method: as §1

[17] = molecular target: T11, ELF3 (Homo sapiens, UniProt P78545 1-371); conditions: protein: recombinant; tags: N-terminal GST; dsDNA, one strand shown
T11 sequence: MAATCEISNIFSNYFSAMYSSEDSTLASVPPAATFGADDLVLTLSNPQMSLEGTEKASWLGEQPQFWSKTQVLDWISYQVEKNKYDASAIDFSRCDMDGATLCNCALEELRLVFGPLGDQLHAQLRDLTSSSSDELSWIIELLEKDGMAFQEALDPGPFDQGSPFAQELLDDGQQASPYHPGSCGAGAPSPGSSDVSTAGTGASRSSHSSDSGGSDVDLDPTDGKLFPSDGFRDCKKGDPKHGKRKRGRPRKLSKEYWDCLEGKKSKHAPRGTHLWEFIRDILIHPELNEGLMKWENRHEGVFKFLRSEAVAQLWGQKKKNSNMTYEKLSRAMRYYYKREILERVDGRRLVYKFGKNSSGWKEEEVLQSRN
Summary of the method: as §1

[18] = molecular target: CRX (Homo sapiens, UniProt O43186 1-299); conditions: protein: recombinant; tags: N-terminal GST; dsDNA, one strand shown
Chain of CRX (O43186 whole entry): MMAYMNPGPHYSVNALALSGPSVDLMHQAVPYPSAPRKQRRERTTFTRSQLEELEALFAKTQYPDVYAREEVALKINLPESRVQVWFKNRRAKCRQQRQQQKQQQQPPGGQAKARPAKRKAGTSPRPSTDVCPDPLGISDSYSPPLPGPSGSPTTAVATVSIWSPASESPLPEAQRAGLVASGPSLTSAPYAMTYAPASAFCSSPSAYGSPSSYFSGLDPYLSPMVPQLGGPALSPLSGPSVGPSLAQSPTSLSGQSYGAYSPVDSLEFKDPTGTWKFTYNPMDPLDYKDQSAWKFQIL
Summary of the method: as §1

[19] = molecular target: ETV1 (Homo sapiens, UniProt P50549 1-477); conditions: protein: recombinant; tags: N-terminal GST; dsDNA, one strand shown
Chain of ETV1 (P50549 whole entry): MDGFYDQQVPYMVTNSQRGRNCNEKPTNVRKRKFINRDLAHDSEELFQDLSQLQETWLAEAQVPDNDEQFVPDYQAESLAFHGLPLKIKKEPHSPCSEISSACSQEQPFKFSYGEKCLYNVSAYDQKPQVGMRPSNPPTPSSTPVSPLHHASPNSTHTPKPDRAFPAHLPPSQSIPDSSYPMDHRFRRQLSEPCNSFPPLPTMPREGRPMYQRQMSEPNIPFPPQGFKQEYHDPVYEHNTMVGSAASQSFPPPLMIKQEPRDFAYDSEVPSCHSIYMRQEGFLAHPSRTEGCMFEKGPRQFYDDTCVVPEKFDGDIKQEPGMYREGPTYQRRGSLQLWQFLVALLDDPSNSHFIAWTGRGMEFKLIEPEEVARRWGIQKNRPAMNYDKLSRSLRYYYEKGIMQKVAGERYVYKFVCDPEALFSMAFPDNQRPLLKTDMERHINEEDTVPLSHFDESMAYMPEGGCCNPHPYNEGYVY
Summary of the method: as §1

Sequence: TATGAA
- binding signal [1]: 1.18 fold enrichment (6-mer frequency, TF over GST control)
- binding signal [2]: 1.17 fold enrichment (6-mer frequency, TF over GST control)
- binding signal [3]: 1.21 fold enrichment (6-mer frequency, TF over GST control)
- binding signal [4]: 1.14 fold enrichment (6-mer frequency, TF over GST control)
- binding signal [5]: 1.18 fold enrichment (6-mer frequency, TF over GST control)
- binding signal [6]: 1.12 fold enrichment (6-mer frequency, TF over GST control)
- binding signal [7]: 1.19 fold enrichment (6-mer frequency, TF over GST control)
- binding signal [8]: 1.17 fold enrichment (6-mer frequency, TF over GST control)
- binding signal [9]: 1.16 fold enrichment (6-mer frequency, TF over GST control)
- binding signal [10]: 1.14 fold enrichment (6-mer frequency, TF over GST control)
- binding signal [11]: 1.12 fold enrichment (6-mer frequency, TF over GST control)
- binding signal [12]: 1.21 fold enrichment (6-mer frequency, TF over GST control)
- binding signal [13]: 1.4 fold enrichment (6-mer frequency, TF over GST control)
- binding signal [14]: 1.26 fold enrichment (6-mer frequency, TF over GST control)
- binding signal [15]: 1.13 fold enrichment (6-mer frequency, TF over GST control)
- binding signal [16]: 1.17 fold enrichment (6-mer frequency, TF over GST control)
- binding signal [17]: 1.29 fold enrichment (6-mer frequency, TF over GST control)
- binding signal [18]: 1.25 fold enrichment (6-mer frequency, TF over GST control)
- binding signal [19]: 1.14 fold enrichment (6-mer frequency, TF over GST control)
